From PubChem BioAssay
Fluor 339 460: intrinsic fluorescence of library compounds, ex339/em460 – biochemical, MLSMR library, data from DPM-DC assay, artefact control, profiling panel. compound autofluorescence, ex339/em460 nm, NADH buffer; stronger effect = higher value; 1 = no-compound wells, NADH background. 5.5% of 65,000 active. fluorescence fold increase at 10 µM;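 active means at 10 µM, mean starting fluorescence two-fold or more over control wells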;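 further: signal is the first read of a kinetic run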
Spn MK inh: S. pneumoniae MK inhibitors, primary screen, biochemical, PK/LDH-coupled NADH absorbance; mevalonate kinase [Streptococcus pneumoniae D39]; purified MK, PK/LDH-coupled NADH absorbance 340 nm; inhibition, % at 10 µM; 0.48% of 65,000 active;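 active means ranked among the strongest by inhibition in the single 10 µM screen, a fixed top-ranked set picked for dose follow-up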
Abs 340nm: compound light absorbance at 340 nm, profiling panel, artefact control, biochemical, MLSMR library, data from PS, PMK, MK assays; 65,000 tested, under 10 active; compound absorbance at 340 nm, fold over control; fold change at 10 µM; AID 708, 2007;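 active means at 10 µM dose, initial 340 nm absorbance at least 2 fold that of control wells; inactive means change under 2 fold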;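 further: initial absorbance extrapolated from kinetic A340 decline of NADH oxidation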
PMK inhibit: S. pneumoniae PMK inhibitors, primary screen, biochemical, mevalonate pathway, pilot trial included. phosphomevalonate kinase (Streptococcus pneumoniae D39). purified PMK, PK/LDH-coupled NADH absorbance 340 nm. inhibition, % at 10 µM. 0.49% of 65,000 active. AID 539, 2006;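 active means top-ranked compounds by inhibition in the single 10 µM screen, taking a fixed number of the strongest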;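 further: 0% = full reaction with DMSO carrier and 100% = background rate without enzyme reaction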
DPM-DC inhibit: S. pneumoniae DPM-DC inhibitors, primary screen, biochemical, PK/LDH-coupled NADH fluorescence; purified DPM-DC; 0.49% of 65,000 active; calls only at 10 µM; diphosphomevalonate decarboxylase (Streptococcus pneumoniae D39);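 active means the 320 compounds with the highest percent inhibition in the single-dose primary screen, excluding strongly autofluorescent ones, cut at about 32% in these data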;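 further: kinetic rate of NADH fluorescence loss reporting ADP formed by the decarboxylase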
NADH enzymes: inhibitors of PK/LDH coupling enzymes, profiling panel, artefact control, biochemical, MLSMR library | 0.02% of 65,000 active | IC50, µM (doses to about 10 µM), for inactives: top-dose inhibition | coupled PK/LDH NADH assays, four targets;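 active means single-dose screening hits from any of four coupled enzyme assays that gave an IC50 when retested across doses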;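 further: the DPM-DC format reads NADH fluorescence rather than 340 nm absorbance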
Numbers without * were called inactive; i = inactive; / = no result shown; + = active, no number. Shown are actives, neighbours in structure and some others; about 6.8% of the full set was active somewhere.

SMILES	Fluor 339 460	Spn MK inh	Abs 340nm	PMK inhibit	DPM-DC inhibit	NADH enzymes
Cc1ccccc1C(NC(N)=O)c1ccccc1 (centres undefined)	1.1	9	1	0	i	3%
COc1cc2c(cc1OC)CN(Cc1cccs1)CC2	1.2	48*	1.1	13	i	22%
N=c1c(C(=O)NCc2ccco2)cc2c(=O)n3ccccc3nc2n1CCc1ccccc1	2.2*	10	1	0	/	5%
COc1ccc(OC)c(C(=O)CSc2nnc(-c3ccc(OC)c(OC)c3)o2)c1	2*	6	1	0	i	5%
COc1cc2c(cc1NC(=O)CSc1nnnn1-c1ccccc1)oc1ccccc12	2.2*	6	1	5	i	4%
CCCCn1c(=NC(C)=O)c(C#N)cc2c(=O)n3cccc(C)c3nc21	3.9*	8	1.1	8	/	8%
Nc1c(C(=O)Nc2ccccc2)sc2nc(-c3ccco3)ccc12	3.7*	7	1.1	6	/	7%
COC(=O)c1[nH]c2ccc(F)cc2c1NC(=O)CCN1CCN(Cc2ccc3c(c2)OCO3)CC1	2*	7	1.1	5	i	6%
COc1ccc(-c2nc(C#N)c(NCc3ccc(F)cc3)o2)cc1OC	3.9*	13	1.1	20	/	17%
CCOC(=O)c1c(C)oc2ccc(O)c(CN(C)C)c12	1	1	0.99	11	i	3%
COC(=O)c1sc2cnccc2c1N	5.1*	1	1	12	/	7%
Nc1c(C(=O)Nc2ccc(F)cc2)sc2nc(-c3ccco3)ccc12	3.8*	5	1.1	0	/	3%
CCOc1ccc(OCC)c(NC(=O)CN2CCN(c3cccc(C)c3C)CC2)c1	1.1	62*	1.1	0	i	21%
Cn1c(=O)c2nc(NCc3ccccc3)cnc2n(C)c1=O	3.9*	5	0.99	14	i	13%
Cc1cc2c(cc1C)NC(c1cccnc1)C1=C(CC(C)(C)CC1=O)N2 (centres undefined)	0.96	11	1.3	10	i	10%
CCOC(=O)c1cc2c(=O)n3cccc(C)c3nc2n(Cc2ccccc2Cl)c1=N	1.9	7	1	9	i	7%
CN(CCC(=O)Nc1ccc2c(c1)OCO2)Cc1ccccc1	1.2	45*	0.98	13	i	19%
O=S(=O)(c1ccccc1)N1CCN(c2ncnc3sc(-c4ccccc4)cc23)CC1	5.2*	1	1.1	2	/	2%
Cc1ccc(-c2nc3ncccn3c2NC(=O)C2CC2)cc1	5*	2	1.1	4	/	3%
COCCNC(=O)c1cc2c(-c3ccccc3F)nn(C)c2s1	2*	12	0.98	13	i	7%
COC(=O)c1ccccc1NC(=O)CSc1nnc(-c2cccc(NC(C)=O)c2)n1C	1.1	6	1	12	i	6%
Cn1c(SC2=CS(=O)(=O)c3ccccc32)nc2ccccc21	1.1	11	1	15	i	9%
CCN1c2ccccc2-c2nc3ccccc3n2C1c1cccnc1 (centres undefined)	3.8*	5	1	7	/	6%
Cc1nc2c(c(=O)n1CC1CCCO1)c1nc3ccccc3nc1n2CC(C)C (centres undefined)	1.4	13	0.98	0	i	5%
COc1ccc(-c2cc(C(=O)Nc3c(C)nn(Cc4ccc(Cl)cc4)c3C)no2)cc1	1.1	0	1.1	12	i	4%
SMILES	Fluor 339 460	Spn MK inh	Abs 340nm	PMK inhibit	DPM-DC inhibit	NADH enzymes
O=C(CSc1ccc2nnc(-c3ccncc3)n2n1)NCC1CCCO1 (centres undefined)	1.2	12	1	0	i	6%
CCN(CC)CCN1C(=O)c2ccccc2NC1c1cc(OC)c(OC)c(OC)c1 (centres undefined)	2.3*	1	1	2	/	2%
CCN1CCCC1CN(Cc1cc2cc(C)cc(C)c2[nH]c1=O)C(=O)Nc1ccccc1OC (centres undefined)	1.3	11	1	16	i	9%
COc1ccc(-c2cc(C(F)F)n3ncc(C(=O)N4CCSCC4)c3n2)cc1	3.5*	15	1.2	8	/	12%
CN(C(=O)C1CCOC1)c1nnc(-c2cnccn2)s1 (centres undefined)	1.3	0	1	14	i	9%
CCC1Oc2ccccc2N(CC(=O)NCCCN2CCN(Cc3ccccc3)CC2)C1=O (centres undefined)	1	0	0.99	15	i	5%
CCS(=O)(=O)c1ccc(O)c(NC(=O)Nc2ccccc2)c1	1	42*	1	18	i	20%
CC1CCC(N2CCN(S(C)(=O)=O)CC2)CC1 (centres undefined)	1.1	29	1	10	i	13%
O=C(Cn1c(NCCCO)nc2ccccc21)c1ccc(Br)cc1	1	9	1	7	i	5%
CCOC(=O)COc1ccc2nsnc2c1Cl	2.9*	6	1	9	+	16%
CCn1c2c(c3cc(C(=O)O)ccc31)CCCC2=O	2.6*	18	1.2	9	+	21%
N#Cc1nc(-c2ccccc2)oc1N1CCCCC1	3.7*	4	1.1	4	/	4%
O=C(C1CCC1)N1CCc2cc(S(=O)(=O)NCc3ccco3)ccc21	1.1	7	0.99	8	i	5%
Cc1noc(C)c1COC(=O)c1ccccc1Oc1ccccc1	1	5	0.98	9	i	2%
CCOC(=O)c1ccccc1NC1CC(=O)N(c2ccccc2C)C1=O (centres undefined)	3.3*	4	1	17	/	4%
Cc1cc2oc3c(c(=O)c2cc1C)C(c1ccc(C(C)C)cc1)N(CCCN1CCOCC1)C3=O (centres undefined)	1.1	5	1.1	2	i	2%
COCc1cc(C)n(CC(=O)NC(C)c2ccccc2)c(=O)c1C#N (centres undefined)	3.8*	5	1.1	13	/	9%
COc1ccc(N=c2oc3cc(O)ccc3cc2C(=O)NCC2CCCO2)c(OC)c1 (centres undefined)	3.8*	4	1.1	13	/	9%
Cc1nc(NCCO)c(C#N)c2c1COC(C)(C)C2	2	0	1.1	3	/	2%
Cc1nn(-c2ccc(Cl)cc2)c2sc(C(=O)N3CCN(c4ccccn4)CC3)cc12	1.3	0	1	11	i	3%
COc1ccc(C(=O)N2CCN(c3nc4cc(C)ccc4cc3C#N)CC2)c(OC)c1	1.4	6	1	6	i	2%
